The record followed here is PubChem BioAssay.

SMILES strings stand for the structures. Active and inactive are the calls of the source. Unless noted, no rule for the calls is given here.

Assay [1] relates to Wnt5a (protein binding on small-molecule microarray). Kind of assay: small molecules binding Wnt5a protein – biophysical, small-molecule microarray, 635/667 nm fluorescence, primary screen (AID 1142).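 Also: fluorescence read at 667 nm with signal to noise per printed feature.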 To be noted: 635 nm fluorescence, higher = more signal.
A short description of assay [2]: ATP-based viability of Huh7 replicon cells – cell-based, CellTiter-Glo luminescence, basal, 48 h, cytotoxicity control for HCV replication inhibitor project, primary screen (AID 1143).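 Also: Huh7 hepatoma cells carrying a hepatitis C replication reporter with no stimulus; test concentration not given here.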 As to conditions: higher = more signal, called active from +8 up or from −8 down. Background: A replicon is a self-replicating genome or part of one, used to study replication in cells.

Assay [3] can be described thus: Pseudomonas biofilm growth suppression – PAO1 strain, BacTiter-Glo luminescence, LB-PBS, primary screen (AID 1144). To be noted: P. aeruginosa PAO1 biofilm, 12 h, higher = more signal.
Assay [4] can be described thus: basal CRE-LacZ reporter activity in PC12 – cell-based, unstimulated, primary screen (AID 1145). As to conditions: no forskolin, luminescence, 4.5 h, higher = more signal, called active from +8 up or from −8 down.
Assay [5] in a line: forskolin-driven CRE-LacZ activity in PC12 – cell-based, CRE-LacZ reporter, forskolin-stimulated, primary screen (AID 1146).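 Also: PC12 cells with 6xCRE LacZ reporter stimulated by forskolin 10 µM; beta-galactosidase reporter signal reflecting CREB driven transcription.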 To be noted: luminescence, 4.5 h, higher = more signal, called active from +8 up or from −8 down.
Assay [6] has as its target Streptavidin (Streptomyces avidinii) (UniProt P22629). The assay can be described thus: compounds binding control protein streptavidin – biophysical, small-molecule microarray, 635/667 nm fluorescence, artefact control for SMM compound annotation, primary screen (AID 1147).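 Also: signal reflects streptavidin binding to arrayed compounds as a control protein.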 To be noted: higher = more signal.
The nature of assay [7]: probe aInhba binding on compound microarray – biochemical, small-molecule microarray, 635/667 nm fluorescence, primary screen (AID 1148).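 Also: score merges 667nm spot fluorescence with signal-to-noise for antibody binding to printed compounds.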 To be noted: higher = more signal.
The target in assay [8] is Torsin-1A (Homo sapiens) (UniProt O14656). The assay can be described thus: TOR1A wild-type binding on microarray – cell lysate, small-molecule microarray, lysate, 635/667 nm, primary screen (AID 1149). To be noted: COS7 hTOR1A-WT lysate, 635 nm fluorescence, higher = more signal.
For assay [9] the target is unchanged. The assay can be described thus: torsin A mutant lysate binding on microarrays – cell lysate, small-molecule microarray, COS7 lysate, 635/667 nm fluorescence, primary screen (AID 1150).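 Also: score pools 667 nm emission and signal to noise measuring lysate protein binding.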 As to conditions: COS7 hTOR1A mutant lysate, 635 nm fluorescence, higher = more signal.
The subject of assay [10] is Sonic hedgehog protein (Shh). The assay can be described thus: Sonic hedgehog microarray binding compounds – biochemical, small-molecule microarray, 635/667 nm fluorescence, primary screen (AID 1151).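 Also: Shh protein binding to compounds spotted on small-molecule microarray slides; score combines spot fluorescence intensity with signal-to-noise across triplicate slides.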 As to conditions: 635 nm fluorescence, higher = more signal.

Chain of Torsin-1A (Homo sapiens) (O14656 whole entry, looked up): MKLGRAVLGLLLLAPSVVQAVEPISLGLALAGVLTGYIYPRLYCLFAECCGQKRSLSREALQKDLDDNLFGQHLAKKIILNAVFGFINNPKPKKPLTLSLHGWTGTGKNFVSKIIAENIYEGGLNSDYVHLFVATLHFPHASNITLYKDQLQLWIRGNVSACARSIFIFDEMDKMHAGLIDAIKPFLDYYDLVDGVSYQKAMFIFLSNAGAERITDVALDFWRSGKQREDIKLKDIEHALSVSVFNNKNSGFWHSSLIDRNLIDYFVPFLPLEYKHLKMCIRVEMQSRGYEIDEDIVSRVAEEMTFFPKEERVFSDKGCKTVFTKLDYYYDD
Chain of Streptavidin (Streptomyces avidinii) (P22629 whole entry, looked up): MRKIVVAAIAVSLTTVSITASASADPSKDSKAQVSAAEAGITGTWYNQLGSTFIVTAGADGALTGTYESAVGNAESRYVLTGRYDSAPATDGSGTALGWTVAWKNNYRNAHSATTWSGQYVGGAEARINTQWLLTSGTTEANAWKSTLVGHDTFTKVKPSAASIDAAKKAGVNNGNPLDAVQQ

Take `COCCOC(=O)N1C(=O)[C@@]2(c3cc(C#CCCO)ccc31)[C@H](c1ccc(OCCO)cc1)N1[C@H](c3ccccc3)[C@H](c3ccccc3)OC(=O)[C@H]1[C@@H]2C(=O)N1CCCCCCC1`: the composite z-score in [1] was found to be 0.827; in assay [6], 1.79; in assay [7], 1.48; in [8], 0.862; in assay [9] it was 0.726; in assay [10], 1.97. The z-score was -1.31 (inactive) in assay [2], 0.542 (inactive) in assay [3], -0.459 (inactive) in assay [4] and 2.51 (inactive) in [5].
For `C=CCNC(=O)[C@H]1[C@@H]2C(=O)O[C@@H](c3ccccc3)[C@@H](c3ccccc3)N2[C@@H](c2ccc(OCCO)cc2)[C@]12C(=O)Nc1ccc(C#CC3(O)CCCCCC3)cc12`, the composite z-score in assay [1] turned out to be 0.564; in assay [6], 0.618; in assay [7] it was 0.108; in [8], 0.406; in assay [9] it was 0.564; in [10] it was 1.31. Moreover, the z-score is -3.3 (inactive) in [2], 0.15 (inactive) in assay [3], -0.329 (inactive) in assay [4] and 0.566 (inactive) in assay [5].
On to `C=CCOC(=O)[C@H]1[C@@H]2C(=O)O[C@@H](c3ccccc3)[C@@H](c3ccccc3)N2[C@@H](c2ccc(OCCOC(=O)[C@@H]3C[C@@H]4C(=O)N[C@@H](CCCCNC(C)=O)C(=O)N4[C@@H]3c3cccc(OCCO)c3)cc2)[C@]12C(=O)Nc1ccccc12`, for which the composite z-score in assay [1] is 0.455; in assay [6] it was -0.35; in assay [7], -0.0342; in assay [8], 1.2; in assay [9], 1.3; in assay [10] it was 1.54. Besides, the z-score in assay [2] is -0.08 (inactive); in assay [3], -0.295 (inactive); in assay [4], -0.118 (inactive); in [5], -0.656 (inactive).
Turning to `C=C1C(=O)C=C2CN(C(=O)c3ccccc3)[C@@](Cc3ccc(OC)cc3)(C(=O)OC)[C@@H]12`, the composite z-score in assay [1] worked out at 0.458; in assay [6] it was 1.72; in [7], 0.863; in assay [8] it was 0.124; in assay [9] it was 0.319; in assay [10], 0.193. Moreover, the z-score in assay [2] is -3.68 (inactive); in assay [3], 0.249 (inactive); in [4] it was 0.387 (inactive); in assay [5], 0.2 (inactive).
In the case of `CN(C)CCCC[C@@H]1NC(=O)[C@@H]2C[C@H](C(=O)NCCCCCN)[C@H](c3cccc(OCCO)c3)N2C1=O`, the composite z-score in [1] is 0.132; in assay [6], 0.909; in assay [7], -0.101; in [8], 0.433; in assay [9], 0.0162; in assay [10], 1.58. Also, the z-score in [2] is -0.716 (inactive); in assay [3] it was -0.241 (inactive); in assay [4], -0.118 (inactive); in assay [5], -0.469 (inactive).
Turning to `CC(C)=CCCC(C)=CC(O)C1C=CC2C(=O)NC(=O)C2N1Nc1ccccn1` (stereo not given), the composite z-score in assay [1] is 0.827; in assay [6], 0.968; in [7] it was -0.154; in assay [8] it was 1.61; in [9] it was 1.53; in assay [10] it was 2.08. Further, the z-score in assay [2] is -0.614 (inactive); in [3], -0.564 (inactive); in assay [4] it was -0.333 (inactive); in [5] it was -0.0179 (inactive).
Consider `CC[C@@H]1C=C(C(=O)O)[C@H](c2ccc(OC)cc2)N1S(=O)(=O)c1ccc(C)cc1`, for which the composite z-score in [1] is 0.0237; in [6] it was 0.114; in assay [7] it was -0.016; in assay [8], -0.579; in [9] it was 0.316; in assay [10], -0.236. For the same compound, the z-score in assay [2] is -1.09 (inactive); in assay [3], 1.01 (inactive); in assay [4], 0.0798 (inactive); in assay [5], 0.0935 (inactive).
On to `CCOC(=O)C1=CC[C@@H](c2ccc(OC)cc2)N(S(=O)(=O)c2ccc(C)cc2)[C@H]1CC`, for which the composite z-score came out at 0.174 in assay [1]; 1.53 in [6]; 0.152 in assay [7]; 0.318 in assay [8]; 0.714 in [9]; 0.964 in assay [10]. The z-score was -5.57 (inactive) in assay [2], -0.785 (inactive) in assay [3], -0.882 (inactive) in assay [4] and -0.0915 (inactive) in assay [5].
In the case of `C[N+](C)(C)CCCC[C@@H]1NC(=O)[C@@H]2C[C@H](C(=O)NCc3ccc(F)cc3)[C@H](c3ccc(O)cc3)N2C1=O`, the composite z-score in [1] was -0.176; in assay [6] it was -0.369; in assay [7] it was -0.0963; in assay [8] it was 0.965; in assay [9], 0.729; in assay [10] it was 1.64. Besides, the z-score is -0.0669 (inactive) in [2], -1.22 (inactive) in assay [3], 0.692 (inactive) in [4] and 0.663 (inactive) in assay [5].
As to `C=CCC(OC(C)=O)[C@@H]1[C@@H](N(Cc2cccc3ccccc23)C(=O)Cc2ccc(OC)cc2)c2cc(OCCCO)ccc2N1C(=O)Cc1ccc2ccccc2c1` (stereo not given in full), the composite z-score in [1] was -0.0841; in [6] it was 0.175; in assay [7], -0.181; in assay [8] it was -0.254; in [9], -0.41; in assay [10], 0.0227. Also, the z-score was -1.91 (inactive) in assay [2], 0.255 (inactive) in assay [3], -0.854 (inactive) in [4] and 1.38 (inactive) in assay [5].
Turning to `C=CCN1C(=O)[C@]2(O[C@H](CCn3cc([C@H](O)c4ccccc4)nn3)[C@@H]([Si](C)(C)c3ccc(OC)cc3)[C@@H]2C)c2cc(NC(=O)c3ccc(OC)cc3)ccc21`, the composite z-score is 0.0292 in assay [1]; -0.0759 in assay [6]; 0.117 in assay [7]; -0.68 in assay [8]; 0.0247 in [9]; 1.36 in [10]. The z-score is -3.84 (inactive) in [2], -1.5 (inactive) in assay [3], 1.05 (inactive) in assay [4] and -1.54 (inactive) in [5].
Take `CC1CC/C=C\[C@H]2OC34C=CCN(c5ccc(Cl)cc5)C(=O)[C@H]3N(CCCCCCO)C(=O)[C@]4(C)C2C(=O)O1` (stereo not given in full): the composite z-score in [1] was -0.765; in assay [6], -0.963; in assay [7], -0.239; in assay [8], -2.03; in assay [9], -1.7; in assay [10], -0.12. Moreover, the z-score in [2] is 0.641 (inactive); in [3], 0.306 (inactive); in [4], 1 (inactive); in assay [5] it was -0.446 (inactive).
For `CC(C)C[C@@H]1NC(=O)[C@@]23C(=O)N[C@@H](Cc4ccccc4)C2[C@H](C)[C@@]2(C)O[C@H]2C3/C=C/C/C=C\CNC(=O)CNC1=O` (stereo not given in full), the composite z-score was -0.0717 in [1]; 0.228 in [6]; -0.179 in assay [7]; -0.507 in assay [8]; 0.939 in [9]; 0.214 in [10]. Also, the z-score was -1.91 (inactive) in [2], 0.0738 (inactive) in assay [3], -1.05 (inactive) in [4] and -0.767 (inactive) in [5].
